Test results published in PubChem BioAssay (NCI).
About 79,000 compounds went through this panel and 15% of them were active in at least one assay; those are over-represented in the sample as a whole. Active and inactive are the calls of the source. Rule as the data show it: active = growth inhibition above about 70%; inactive = the rest.

Columns and labels:
[1] = NCI Yeast Anticancer Drug Screen. Data for the rad50 strain (AID 155);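 also: 0% = growth of vehicle-only cultures of the same strain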; conditions: S. cerevisiae rad50 strain growth inhibition; at 50.0 µM; stronger effect = higher value
In short: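 Relative growth inhibition (compound vs vehicle) was measured in yeast with a defined repair-gene alteration.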

[2] = NCI Yeast Anticancer Drug Screen. Data for the mec2-1 strain (AID 157); conditions: S. cerevisiae mec2-1 strain, at 50.0 µM, stronger effect = higher value
In short: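 Vehicle-treated cultures served as reference for growth inhibition of compound-exposed mec2-1 yeast.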

[3] = NCI Yeast Anticancer Drug Screen. Data for the sgs1 mgt1 strain (AID 161);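 also: 0% = growth of cultures given vehicle only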; conditions: S. cerevisiae sgs1 mgt1 strain, at 50.0 µM, stronger effect = higher value
In short: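 Test agents were incubated with a DNA-repair-mutant yeast strain. Growth was then read and compared against vehicle-treated controls.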

[4] = NCI Yeast Anticancer Drug Screen. Data for the cln2 rad14 strain (AID 165);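 also: 0% = growth equal to vehicle treated cultures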; conditions: S. cerevisiae cln2 rad14 strain, at 50.0 µM, stronger effect = higher value
In short: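 Each compound was tested on cln2 rad14 yeast. Inhibition of growth was calculated against vehicle-exposed controls.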

[5] = NCI Yeast Anticancer Drug Screen. Data for the bub3 strain (AID 167); conditions: S. cerevisiae bub3 mutant strain, at 50.0 µM, stronger effect = higher value
In short: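 Screening used yeast with an engineered genetic alteration affecting cell cycle control. Compound-exposed cultures were compared with vehicle cultures, and reduced growth was taken as inhibition.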

[6] = NCI Yeast Anticancer Drug Screen. Data for the mlh1 rad18 strain (AID 175); conditions: S. cerevisiae mlh1 rad18 strain growth inhibition; at 50.0 µM; stronger effect = higher value
In short: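 Vehicle-treated cultures served as the reference for growth inhibition in a yeast strain carrying DNA damage repair alterations exposed to each compound.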

Measured: growth inhibition

CCOC(=O)CCC(NC(=O)c1ccc(Nc2nc3cc(C(F)(F)F)ccc3nc2C(=O)OCC)cc1)C(=O)OCC (stereo unspecified)
inactive: [1] -20.1% | [2] 0.55% | [3] -14.3% | [4] -1.85% | [5] -10% | [6] 4.9%

Nc1ncnc2scnc12
inactive: [1] 14.4% | [2] -0.55% | [3] -8.5% | [4] 0.9% | [5] -3.25% | [6] 1.65%

COc1ccc(-c2c3nc(c(-c4ccc(OC)cc4)c4[n-]c(c(-c5ccc(OC)cc5)c5nc(c(-c6ccc(OC)cc6)c6[n-]c2c2ccccc62)-c2ccccc2-5)c2ccccc42)-c2ccccc2-3)cc1.[Zn+2]
inactive: [1] -21.1% | [2] -18.7% | [3] -29.9% | [4] 6.75% | [5] 16.6% | [6] -22.1%

O=C(c1ccccc1)C1Nc2ccc(Cl)cc2C2C=CCC12 (stereo unspecified)
inactive: [1] -1.2% | [2] -7.75% | [3] 6.4% | [4] -7.95% | [5] -0.35% | [6] 14.8%

CCCCNC[C@@H](O)[C@H](O)COS(C)(=O)=O
inactive: [1] 0.4% | [2] -11.7% | [3] -8.65% | [4] -24.1% | [5] -13.7% | [6] -7.05%

CC(=O)OC1CCC2(C)C(CCC3(C)C2CCC2C4C5OC(=O)C4(CCC5(C)C)CCC23C)C1(C)C (stereo unspecified)
inactive: [1] -13% | [2] -23.9% | [3] -17.1% | [4] -5.2% | [5] -33% | [6] 4.6%

c1ccc2c(c1)ccc1cc3c(ccc4ccccc43)cc12
inactive: [1] 15.3% | [2] -11.3% | [3] 7.9% | [4] 13.2% | [5] 34.6% | [6] 12.4%

CC1=Nc2c(C#N)ncn2N=C(C)C1
inactive: [1] 31.9% | [2] 0.25% | [3] 17.5% | [4] 41.4% | [5] 28.8% | [6] -19.1%

CCOC(=O)c1cc(/C=C/C(C)=C/C(=O)OC)oc1C
inactive: [1] 6.85% | [2] 1.4% | [3] -0.45% | [4] -13.3% | [5] 5.4% | [6] 1.25%

CC(COc1ccc(Cl)cc1)OS(=O)(=O)CCCl (stereo unspecified)
inactive: [1] 14.3% | [2] 13% | [3] -16.1% | [4] -16.1% | [5] -1.1% | [6] -4.65%

O=Nc1ccc(Cl)cc1
inactive: [1] -7.1% | [2] 28.9% | [3] -10.3% | [4] 7.15% | [5] 14.9% | [6] 8.45%

C=CCSc1ncnc2c1c(Br)cn2C1OC(CO)C(O)C1O (stereo unspecified)
active: [1] 96.3% | [2] 97.5% | [3] 97.1% | [4] 97.5% | [5] 96.9% | [6] 98.3%

Cc1cccc(C(=O)c2ccccc2Cc2cccc3ccccc23)c1C
inactive: [1] 5.1% | [2] -6.8% | [3] 7.2% | [4] -6.45% | [5] 9.5% | [6] -15.5%

CCCCCCCCCC(CC(OC)OCC)OC (stereo unspecified)
inactive: [1] 10.7% | [2] 4.25% | [3] 5.9% | [4] -13.8% | [5] -2.7% | [6] -24.6%

COc1ccc(C(c2ccccc2)c2ccc(OC)cc2)cc1
inactive: [1] -7.95% | [2] -13% | [3] -12.9% | [4] -124% | [5] 37.7% | [6] 4.45%

Cc1ccc(C(O)c2ccccc2)cc1 (stereo unspecified)
inactive: [1] 25.4% | [2] 6.55% | [3] 17.4% | [4] -61.6% | [5] 1.4% | [6] 9.5%

CC12CCC=CC1=CC(=O)CC2 (stereo unspecified)
inactive: [1] 1.35% | [2] 16.5% | [3] 1.05% | [4] 4.65% | [5] -6.8% | [6] 32.9%

COC1(OC)CC2OC1C1N=NN(C(=O)OC(C)(C)C)C21 (stereo unspecified)
inactive: [1] 28.1% | [2] 13.3% | [3] 6.8% | [4] 21.6% | [5] 16.8% | [6] 31.4%

CC(=O)Nc1cc(F)c(N=Nc2ccc([N+](=O)[O-])cc2)c(F)c1
inactive: [1] -9.5% | [2] -3.45% | [3] 22.1% | [4] -38.2% | [5] -28.1% | [6] -10.3%

Cn1ccnc1CCc1c(Cl)cccc1Cl
inactive: [1] -19.9% | [2] -21.4% | [3] -47.1% | [4] 9.4% | [5] -16.2% | [6] -22.9%

O=C1c2ccccc2C(=O)N1CCCSc1ccc(F)cc1
inactive: [1] 32.8% | [2] -9.5% | [3] 28.4% | [4] 3.5% | [5] 15.3% | [6] 36.2%

Cc1cc(C)c(OC(=O)c2ccc(C(=O)Oc3c(C)cc(C)cc3C)cc2)c(C)c1
inactive: [1] 13.8% | [2] -1.65% | [3] -4.85% | [4] 0.25% | [5] -1.6% | [6] 14.9%

CC1(c2ccc(Cl)cc2)NC(=O)N(CC(=O)Nc2ccccc2)C1=O (stereo unspecified)
inactive: [1] 7.1% | [2] 13.9% | [3] 2.65% | [4] -7.95% | [5] -12.1% | [6] 14.2%

O=S(=O)(O)SCCNCCCCc1ccccc1
inactive: [1] -11.2% | [2] -3% | [3] 2.3% | [4] -5.35% | [5] -6.4% | [6] -22.8%

Cc1nc2c(sc(=S)n2-c2ccccc2)c2nc3ccccc3n12
inactive: [1] -9.35% | [2] -15.7% | [3] 7.7% | [4] -1.2% | [5] -2.55% | [6] -20.6%

S=C1NNC2(C(=S)N1)c1ccccc1-c1ccccc12
inactive: [1] 32.4% | [2] -11.2% | [3] 14.6% | [4] 5% | [5] 3.2% | [6] 55.4%

CCCCCCCCNC(C(=O)c1ccc(Cl)cc1)c1ccc(Cl)cc1 (stereo unspecified)
inactive: [1] 8.05% | [2] 17.4% | [3] 21.6% | [4] -18.3% | [5] -8% | [6] 25.8%

CCCCOC(=O)C1=NNC(=O)C1
inactive: [1] -17.6% | [2] -17.9% | [3] -11.9% | [4] -10.1% | [5] -12.3% | [6] -11.9%

Nc1nc(SCc2ccccc2)c2ncn(C3CC(O)C(CO)O3)c2n1 (stereo unspecified)
inactive: [1] 0.05% | [2] -1.2% | [3] 3.1% | [4] -99.5% | [5] -1.45% | [6] -6.15%

Cc1c(-c2ccccc2)cc(O)c2nc3ccccc3n12
inactive: [1] -31.2% | [2] 6.45% | [3] -16.6% | [4] 2.45% | [5] 11.9% | [6] -36.9%

CC(=O)c1cc2cc(Br)ccc2oc1=O
inactive: [1] 13.5% | [2] 18% | [3] 16.2% | [4] 24.9% | [5] 14.4% | [6] 23.6%

CCCC(C)(O)C(C)(C)C (stereo unspecified)
inactive: [1] 6.85% | [2] 8.65% | [3] 8% | [4] 11.7% | [5] 28.8% | [6] -2.15%

N#CCNC=O
inactive: [1] -2.9% | [2] 7.35% | [3] -13.4% | [4] -11.9% | [5] 2.8% | [6] -11.5%

[Cl][Pt+2][Cl].[NH-]C1CCCC1[NH-] (stereo unspecified)
inactive: [1] 13.8% | [2] 9% | [3] 20.9% | [4] 3.8% | [5] 21.9% | [6] 36.8%

CC(=O)Oc1ccc2c(c1)CC[C@@H]1C2[C@@H](O[N+](=O)[O-])C[C@@]2(C)C1CC[C@@H]2O[N+](=O)[O-] (stereo partly specified)
inactive: [1] 24.4% | [2] 7.9% | [3] 15.2% | [4] 10.1% | [5] 10.1% | [6] 14.8%

Cc1cccc(C(C#N)c2ccc(N)cc2)c1 (stereo unspecified)
inactive: [1] -35.2% | [2] -61% | [3] -4.65% | [4] 11.7% | [5] -46% | [6] -18.4%

CCC/C(Cl)=N/OC(=O)Nc1cc(C(F)(F)F)ccc1OC
inactive: [1] -34.1% | [2] 17.6% | [3] 5.8% | [4] 8.5% | [5] 40.6% | [6] 21.3%

CCCC/C(=N/O)c1ccccc1
inactive: [1] 7.4% | [2] 0.7% | [3] -2.65% | [4] -9.1% | [5] -21.6% | [6] -6.95%

CC(=O)C1C(=O)C(=O)N(c2ccc(Br)cc2)C1=O (stereo unspecified)
inactive: [1] -33.5% | [2] -12.6% | [3] -14.3% | [4] -9.8% | [5] -24.4% | [6] -38%

COc1cc(C(=O)Nc2cccc3ccccc23)c(Br)c(OC)c1OC
inactive: [1] 19.3% | [2] 17.3% | [3] 39.5% | [4] 26.9% | [5] 53.5% | [6] 32.7%

CCOC(=O)CN(C=O)C(C)c1ccccc1 (stereo unspecified)
inactive: [1] 13.1% | [2] 18.4% | [3] 4.4% | [4] 3.7% | [5] 33.6% | [6] 20.9%
